Measured values from PubChem BioAssay.
Several values for one entry are separate records, joined by “and”; a condition that tells them apart may be missing. Equal entries are not always repeated.

experiment: EMT-state selective cytotoxicity in co-culture – imaging, PC-3E GFP, TEM4-18 mCherry, primary screen (AID 1345086); settings: PC-3E GFP / TEM4-18 mCherry co-culture, imaging cell counts; measured here: epithelial PC-3E GFP cell survival; at 1 µM;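 note: cells exposed to compound for 72 h before imaging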

SMILES | normalised cell number
CC(=O)O[C@H]1CC[C@@]2(C)C(C[C@@H](OC(C)=O)[C@@]3(C)C4=CC(=O)O[C@@H](c5ccoc5)[C@]4(C)CCC23)C1(C)C (some centres undefined) | 0.93
O=C(O)/C=C/C=C/c1ccccc1 | 0.93
CNC(C)[C@@H]1CC[C@@H](N)[C@@H](OC2[C@@H](N)C[C@@H](N)[C@H](OC3OC[C@](C)(O)[C@H](NC)[C@H]3O)[C@H]2O)O1 (some centres undefined) | 1.02
O=C(O)c1cc(=O)c(O)c2c(O)c(O)c(O)cc2c1 | 1.11
OC[C@H]1O[C@@H](O[C@H]2[C@H](O)[C@@H](O)[C@@H](O)O[C@@H]2CO)[C@H](O)[C@@H](O)[C@@H]1O | 0.89
S=c1ccss1 | 1.15
COc1cc2oc3cc(OC)c(OC)c(CC=C(C)C)c3c(=O)c2c(OC)c1CC=C(C)C | 1.02
CC(=O)Oc1cc(C)c2c(c1C(OC(C)=O)OC(C)=O)Oc1c(c(C)c(OC(C)=O)c3c1C(OC(C)=O)OC3=O)OC2=O (centres undefined) | 1.03
CC(=O)OCC(=O)[C@@]1(O)CCC2C3CCC4=CC(=O)C=C[C@]4(C)[C@@]3(F)[C@@H](O)C[C@@]21C (some centres undefined) | 1.27
CC(=O)OCC(OC(C)=O)C(OC(C)=O)C(OC(C)=O)C(OC(C)=O)C(COC(C)=O)OC(C)=O (centres undefined) | 0.99
COc1ccc([C@H]2COc3c(ccc(O)c3OC)C2)c(OC)c1O | 0.99
O=C1C=CC(=O)c2c(O)c(Cl)c(Cl)c(O)c21 | 1.04
O=c1cccc2ccc(O)c(O)c2c1O | 0.98
O=C(O)c1ccc2c(c1)OCO2 | 1
COc1ccc(-c2oc3cc(OC)c(OC)c(OC)c3c(=O)c2OC)cc1 | 1.02
Nc1ccc(C(=O)O)c(O)c1 (tested in a mixture with another compound) | 1.14
COc1ccc(-c2coc3cc(O)ccc3c2=O)c(OC)c1 | 1.07
O=c1cc(-c2ccc(O)cc2)oc2cc(O)ccc12 | 1.28
C=CC(C1=CC(=O)C=CC1=O)c1ccccc1 (centres undefined) | 1.13
O=C(NC1CCCCC1)NC1CCCCC1 | 1.15
COc1cc(O)c(C(=O)/C=C/c2ccc(OC)c(O)c2)c(OC)c1 | 0.89
O=c1cc(-c2ccccc2)oc2cccc(O)c12 | 1.1
CC(=O)Oc1cc(OC(C)=O)c2c(c1)O[C@H](c1ccc(OC(C)=O)c(OC(C)=O)c1)[C@@H](OC(C)=O)C2 | 0.98
COc1ccc(/C=C/C(=O)c2cc(O)ccc2O)cc1 | 1.12
Cc1cc(O)c(C=O)c2c1C(=O)Oc1c(COC(=O)/C=C/C(=O)O)c(O)c(C(=O)O)c(C)c1O2 | 1.12
COc1ccc(-c2cc(=O)c3c(OC)c(OC)c(OC)cc3o2)cc1OC | 0.9
COc1ccc(-c2cc(=O)c3c(O)cc(OC)c(OC)c3o2)c(OC)c1 | 0.97
COc1ccc(/C=C/C(=O)O)cc1OC | 0.93 and 1
COc1ccc(/C=C/C(=O)c2ccc(O)cc2O)cc1 | 0.93
